In PubChem BioAssay (NCATS) one finds outcome and Potency data, which are given here for eleven molecules.

SMILES strings stand for the structures. Records with an inconclusive call do not appear. Active and inactive are the calls of the source. Calls come from the whole dose curve; as a rule, active = well fitted cell-killing curve with a large enough effect; inconclusive = small, poorly fitted or top-dose-only effect; inactive = flat fitted curve, though single readings scatter.

Experiment [1] can be described thus: Cell Viability - LYMP2-017 (AID 972). Note: nearly all actives have a fitted effect of over 55% in size. The following applies: LYMP2-017 lymphoblastoid cell viability; series mostly up to 92.2 µM. A digest of the protocol:
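Cytotoxicity is scored as a concentration-dependent drop in cellular ATP in a human lymphoblastoid line after 24 hr treatment at 37 C. Values are AC50s from Hill-equation modelling.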

Experiment [2] in a line: Cell Viability - LYMP2-019 (AID 973). Note: nearly all actives have a fitted effect of over 55% in size. The following applies: LYMP2-019 lymphoblastoid cell line viability; series mostly up to 92.2 µM. The procedure, abridged: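 Cytotoxicity is scored as a concentration-dependent drop in cellular ATP after cells (2500/well) receive compound for 24 hr at 37 C. Tetraoctylammonium bromide serves as positive control.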
A short description of experiment [3]: Cell Viability - LYMP2-021 (AID 974).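 Note: compound exposure lasts 24 hours at 37 °C; nearly all actives have a fitted effect of over 55% in size.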 The following applies: LYMP2-021 lymphoblastoid cells viability; series mostly up to 92.2 µM. A digest of the protocol: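 Loss of cellular ATP, measured with a luciferase-based CellTiter-Glo readout, serves as the toxicity signal in human lymphoblastoid cells treated for 24 hours at 37 C. Potency is reported as AC50 from a standard Hill model.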

A short description of experiment [4]: Cell Viability - LYMP2-023 (AID 975).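 Note: cellular ATP measured by luciferase luminescence as viability proxy; nearly all actives have a fitted effect of over 55% in size.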 The following applies: LYMP2-023 lymphoblastoid cell viability; series mostly up to 92.2 µM. The procedure, abridged:
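Steps: seed 2500 human lymphoblastoid cells per well, incubate 5 hr at 37 C, add compound for 24 hr at 37 C, add CellTiter-Glo, hold 30 min at room temperature, read luminescence. AC50 derived by Hill modelling.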

Experiment [5] is described as follows: Cell Viability - LYMP2-025 (AID 976). The settings on record: LYMP2-025 lymphoblastoid cell viability; series mostly up to 92.2 µM. The procedure, abridged: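 Acute cytotoxicity is scored as a concentration-dependent fall in intracellular ATP, measured by luciferase luminescence, in human lymphoblastoid LYMP2-025 cells exposed to compound for 24 hours at 37 C. AC50 values come from standard Hill fits.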

Experiment [6] is described as follows: Cell Viability - LYMP2-002 (AID 977).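 Note: compound exposure lasted 24 h at 37 °C.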 Note: potency is the fitted concentration of half-maximal effect. The following applies: LYMP2-002 lymphoblastoid cell viability, qHTS; series mostly up to 92.2 µM. A digest of the protocol: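 Human lymphoblastoid cells, 2500/well, complete medium; 5 h 37 C settle; compound 24 h 37 C; CellTiter-Glo, 30 min RT; luminescence. Decrease in ATP = cytotoxicity; AC50 via Hill equation.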
In general terms: Quantitative high-throughput screening tests each substance at several concentrations.

Experiment [7] is described as follows: Cell Viability - LYMP2-006 (AID 978). Note: nearly all actives have a fitted effect of over 60% in size. Note: potency is the fitted concentration of half-maximal effect. The following applies: LYMP2-006 lymphoblastoid cell viability, qHTS; series mostly up to 92.2 µM. The procedure, abridged:
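Human lymphoblastoid cells (LYMP2-006), 2500/well in complete medium, were treated with compound for 24 hr at 37 C. Cellular ATP was read by CellTiter-Glo luminescence after 30 min, and AC50 values came from Hill-equation fits of concentration-response data.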

The nature of experiment [8]: Cell Viability - LYMP2-007 (AID 979).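 Note: cells exposed to compound for 24 h before reading; nearly all actives have a fitted effect of over 60% in size.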 The settings on record: LYMP2-007 lymphoblastoid cell viability; series mostly up to 92.2 µM. A digest of the protocol:
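Cells are seeded at 2500 per well and rested 5 hr. Compounds are then added over a concentration series for 24 hr at 37 C. CellTiter-Glo is added for 30 min at room temperature before luminescence reading.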

Experiment [9] can be described thus: Cell Viability - LYMP2-008 (AID 980). Note: nearly all actives have a fitted effect of over 60% in size. The following applies: LYMP2-008 lymphoblastoid cell viability, qHTS; series mostly up to 92.2 µM. The procedure, abridged: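 Cells seeded at 2500/well and rested 5 hr at 37 C; compounds added over a concentration range and incubated 24 hr at 37 C; CellTiter-Glo added, 30 min at room temperature; luminescence read and AC50 fitted with Hill model.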

Experiment [10] is described as follows: Cell Viability - LYMP2-010 (AID 981). Note: nearly all actives have a fitted effect of over 55% in size. Note: potency is the fitted concentration of half-maximal effect. The following applies: LYMP2-010 lymphoblastoid cell viability, qHTS; series mostly up to 92.2 µM. The source says: NIH Chemical Genomics Center [NCGC]
NIH Molecular Libraries Screening Centers Network [MLSCN]
National Institutes of Environmental Health Sciences [NIEHS]
National Toxicology Program [NTP]
We have developed a 1536-well cell-based assay for quantitative high throughput screening (qHTS) against a number of cell lines to determine in vitro cytotoxicity of small molecules. This particular assay uses a human lymphoblastoid cell line (LYMP2-010) purchased from Coriell Institute for Medical Research.
NCGC Assay Protocol Summary:
The CellTiter-Glo luminescent cell viability assay (Promega) is a homogeneous method to measure the number of viable cells in culture. The end point readout of this assay is based on quantitation of intracellular ATP, an indicator of metabolic activity, using the luciferase reaction. Luciferase catalyzes the oxidation of beetle Luciferin to oxyluciferin and light in the presence of ATP. The luminescent signal is proportional to amount of ATP present.
Using the CellTiter-Glo luminescent cell viability assay, the amount of cellular ATP was measured in the lymphoblastoid cell line with complete culture medium following compound treatment for 24 hours. The assay was performed in opaque white Kalypsys 1536-well plates. In the screen, tetraoctylammonium bromide was used as positive control. Library compounds were measured for their ability to cause acute toxicity in the cell line, as reflected by a decrease in intracellular ATP levels, in a concentration-dependent manner. […] AC50 values were determined from concentration-response data modeled with the standard Hill equation.
qHTS protocol for CellTiter Glo lymphoblastoid cellular assay
[Step] [Parameter] [Value] [Description]
1. Reagent; 5 uL; 2500 lymphoblastoid cells/well
2. Time; 5 hr; 37 C incubation
4. Controls; 23 nL; Tetraoctylammonium bromide 6.4pM to 92 uM
5. Time; 24 hr; 37 C incubation
6. Reagent; 5 uL; CellTiter Glo reagent
7. Time; 30 min; Room Temperature
8. Detection; Luminescence; Viewlux plate reader
Keywords: cell viability, cytotoxicity, lymphoblastoid cell line, luminescence, NTPHTS, NTPHTS_NCGC, NIEHS, DSSTox, MLSMR, MLSCN, NIH Roadmap, qHTS, NCGC

On to `COc1ccc(CN(CCN(C)C)c2ccccn2)cc1`, for which the outcome in experiment [1], in experiment [2], in [3], in experiment [4], in [5] and in [8] was inactive. Moreover, in [9], the molecule was classed as inactive. In addition, the Potency result in experiment [6], in experiment [7] and in [10] was “inactive” throughout.
As to `NC(=O)N1c2ccccc2C=Cc2ccccc21`, the molecule was classed as inactive in experiment [1], in experiment [2], in experiment [3], in experiment [4], in experiment [5] and in experiment [8]. Further, in experiment [9], the molecule was called inactive. Besides, the Potency result in experiment [6], in experiment [7] and in [10] was “inactive” each time.
Regarding `O=c1[nH]c(=O)n([C@H]2C[C@H](O)[C@@H](CO)O2)cc1Br`, the call in experiment [1], in experiment [2], in experiment [3], in experiment [4], in experiment [5] and in experiment [8] was inactive. Moreover, the molecule was classed as inactive in experiment [9]. Also, the Potency entry in experiment [6], in experiment [7] and in experiment [10] was “inactive” in each case.
Consider `Nc1ncn([C@@H]2O[C@H](CO)[C@@H](O)[C@H]2O)c(=O)n1`, for which the Potency in [7] and in experiment [10] was 15.8 µM (active) each time.
Take `CCCCOCCOCCOCc1cc2c(cc1CCC)OCO2`: the call in experiment [1], in [2], in experiment [3], in experiment [4], in [5] and in experiment [8] was inactive. Besides, in experiment [9], the outcome was inactive. For the same molecule, the Potency entry in [6], in experiment [7] and in [10] was “inactive” throughout.
Regarding `COc1cc(Cc2cnc(N)nc2N)cc(OC)c1OC`, the molecule was called inactive in [1], in experiment [2], in experiment [3], in experiment [4], in [5] and in experiment [8]. Further, in experiment [9], the outcome was inactive. Besides, the Potency result in [6], in experiment [7] and in [10] was “inactive” in each case.
Regarding `COC(=O)[C@H]1[C@H]2C[C@@H]3c4[nH]c5cc(OC)ccc5c4CCN3C[C@H]2C[C@@H](OC(=O)c2cc(OC)c(OC)c(OC)c2)[C@@H]1OC`, the molecule was called inactive in experiment [5]. For the same molecule, the Potency in [6] was 79.4 µM (active).
`NC(=Nc1ccccc1)Nc1ccccc1`: the molecule was called inactive in experiment [1], in experiment [2], in [3], in [4], in experiment [5] and in experiment [8]. In addition, in [9], the molecule was classed as inactive. The Potency entry in experiment [6], in experiment [7] and in [10] was “inactive” in each case.
For the molecule `Nc1nc(N)c2nc(-c3ccccc3)c(N)nc2n1`, the outcome in experiment [2], in experiment [3], in [4], in [5] and in experiment [9] was inactive. For the same molecule, the Potency entry in [6] and in experiment [7] was “inactive” throughout.
`CN=C(NC#N)NCCSCc1nc[nH]c1C`: the outcome in experiment [1], in [2], in experiment [3], in [4], in experiment [5] and in experiment [8] was inactive. Moreover, in experiment [9], the result was inactive. Besides, the Potency result in experiment [6], in experiment [7] and in experiment [10] was “inactive” throughout.
In the case of `CCCCNC(=O)NS(=O)(=O)c1ccc(C)cc1`, the molecule was called inactive in experiment [1], in experiment [2], in [3], in [4], in [5] and in experiment [8]. The molecule was called inactive in experiment [9]. Also, the Potency entry in experiment [6], in [7] and in experiment [10] was “inactive” throughout.
